# PubChem BioAssay (NCATS)
# Values joined by “and” are separate entries in the source; they are usually repeats but may differ in a detail not shown here. Identical values can stand only once. Inconclusive results are not listed. Where a call stands in place of a potency, no number is given. A structure can be active in one record and inactive in another. Active and inactive are the calls of the source. Unless noted, calls follow the shape of the full dose curve.
# Experiments:
# [1] = Cell Viability - LYMP2-026 (AID 989; active = well fitted cell-killing curve with a large enough effect;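 also: cells exposed to compound for 24 h at 37 °C; nearly all actives have a fitted effect of over 50% in size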; also: potency is read from the fitted curve at half-maximal effect)
# How it was run: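 qHTS cytotoxicity: 2500 cells/well, 5 hr 37 C, compound 24 hr 37 C, CellTiter-Glo 30 min RT, luminescence. Tetraoctylammonium bromide positive control. AC50 via standard Hill fit.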
# [2] = molecular target: Bile acid receptor (Homo sapiens) (UniProt Q96RI1); test: qHTS assay for small molecule agonists of farnesoid X receptor signaling (AID 588527); conditions: HEK293T FXR-UAS-bla, beta-lactamase ratio, 16 h; activation: stronger effect = higher value
# Sequence of Bile acid receptor (Homo sapiens) (Q96RI1 whole entry, looked up): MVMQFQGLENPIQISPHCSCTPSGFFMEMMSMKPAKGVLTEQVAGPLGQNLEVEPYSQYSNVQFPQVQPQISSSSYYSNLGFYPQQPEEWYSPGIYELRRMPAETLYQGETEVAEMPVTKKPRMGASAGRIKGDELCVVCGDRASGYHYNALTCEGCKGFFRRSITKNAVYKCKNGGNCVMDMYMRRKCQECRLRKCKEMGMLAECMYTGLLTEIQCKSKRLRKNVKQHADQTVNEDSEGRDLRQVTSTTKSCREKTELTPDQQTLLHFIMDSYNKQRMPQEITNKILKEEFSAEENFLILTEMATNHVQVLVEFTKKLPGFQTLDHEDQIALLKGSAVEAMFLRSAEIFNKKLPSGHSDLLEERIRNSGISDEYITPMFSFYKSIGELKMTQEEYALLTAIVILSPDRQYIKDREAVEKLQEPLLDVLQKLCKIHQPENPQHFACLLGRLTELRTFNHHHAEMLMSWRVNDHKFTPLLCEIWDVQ
# How it was run: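 Read-out: beta-lactamase reporter fluorescence with CCF4 substrate in GeneBLAzer FXR-UAS-bla HEK293T cells, after 16 h compound exposure at 37 C. Response scaled between DMSO basal (0%) and chenodeoxycholic acid at 100 uM (100%).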
# [3] = molecular target: Glucocorticoid receptor (Homo sapiens) (UniProt P04150); test: qHTS assay for small molecule agonists of glucocorticoid receptor signaling (AID 588532; active = well fitted curve in the direction sought with a large enough effect in the signal ratio, with a control signal flat; the % refers to the signal ratio); conditions: HeLa MMTV-bla, beta-lactamase ratio, agonist, 18 h; activation: stronger effect = higher value, percent of dexamethasone control, DMSO zero
# Sequence of Glucocorticoid receptor (Homo sapiens) (P04150 whole entry, looked up): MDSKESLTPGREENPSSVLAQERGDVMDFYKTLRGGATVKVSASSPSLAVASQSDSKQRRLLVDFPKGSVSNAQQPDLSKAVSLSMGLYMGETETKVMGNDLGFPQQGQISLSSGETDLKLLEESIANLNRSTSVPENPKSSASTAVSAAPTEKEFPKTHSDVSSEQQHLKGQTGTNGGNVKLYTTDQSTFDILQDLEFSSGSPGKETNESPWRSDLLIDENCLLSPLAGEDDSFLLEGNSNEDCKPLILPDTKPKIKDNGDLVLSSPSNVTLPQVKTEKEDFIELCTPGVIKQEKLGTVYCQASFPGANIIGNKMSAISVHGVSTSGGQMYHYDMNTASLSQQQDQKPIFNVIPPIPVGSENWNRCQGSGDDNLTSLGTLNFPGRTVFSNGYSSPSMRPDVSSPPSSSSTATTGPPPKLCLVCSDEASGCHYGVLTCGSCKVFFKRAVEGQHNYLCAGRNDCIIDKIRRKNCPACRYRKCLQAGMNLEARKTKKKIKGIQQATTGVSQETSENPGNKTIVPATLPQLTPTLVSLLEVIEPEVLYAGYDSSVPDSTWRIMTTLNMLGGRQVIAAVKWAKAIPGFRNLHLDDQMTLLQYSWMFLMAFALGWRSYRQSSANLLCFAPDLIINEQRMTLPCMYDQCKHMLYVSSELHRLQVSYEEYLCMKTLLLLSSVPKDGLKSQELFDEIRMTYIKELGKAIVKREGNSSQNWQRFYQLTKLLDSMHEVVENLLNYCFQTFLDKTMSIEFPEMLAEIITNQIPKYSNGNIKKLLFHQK
# How it was run: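 MMTV-bla HeLa, beta-lactamase reporter; medium with 1% charcoal/dextran-stripped FBS; cpds up to 92 uM, 18 h, 37 C; CCF4 readout 460/530 nm; Hill fit → EC50, efficacy vs 0.1 uM dexamethasone = 100%.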
# [4] = molecular target: Peroxisome proliferator-activated receptor delta (Homo sapiens) (UniProt Q03181); test: qHTS assay for small molecule agonists of peroxisome proliferator-activated receptor delta signaling (AID 588534)
# Sequence of Peroxisome proliferator-activated receptor delta (Homo sapiens) (Q03181 whole entry, looked up): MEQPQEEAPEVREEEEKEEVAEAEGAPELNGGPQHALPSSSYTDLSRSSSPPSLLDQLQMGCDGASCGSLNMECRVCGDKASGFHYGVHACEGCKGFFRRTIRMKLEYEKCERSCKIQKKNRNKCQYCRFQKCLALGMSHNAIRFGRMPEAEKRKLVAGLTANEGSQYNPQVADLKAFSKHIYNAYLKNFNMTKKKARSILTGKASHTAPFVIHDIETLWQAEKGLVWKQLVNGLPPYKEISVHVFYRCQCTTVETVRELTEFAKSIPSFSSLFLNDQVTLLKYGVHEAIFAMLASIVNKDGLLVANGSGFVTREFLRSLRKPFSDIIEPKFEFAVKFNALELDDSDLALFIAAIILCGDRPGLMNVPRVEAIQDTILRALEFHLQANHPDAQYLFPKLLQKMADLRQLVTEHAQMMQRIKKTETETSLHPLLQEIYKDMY
# How it was run: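 Titration series tested in agonist mode on beta-lactamase reporter cells; 18 hrs at 37 C after a 5 hr pre-incubation. Readout: CCF4 fluorescence, 2 hrs RT. Hill equation gives EC50 and maximal response.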
# [5] = molecular target: Vitamin D3 receptor (Homo sapiens) (UniProt P11473); test: qHTS assay for small molecule agonists of vitamin D receptor signaling (AID 588543)
# Sequence of Vitamin D3 receptor (Homo sapiens) (P11473 whole entry, looked up): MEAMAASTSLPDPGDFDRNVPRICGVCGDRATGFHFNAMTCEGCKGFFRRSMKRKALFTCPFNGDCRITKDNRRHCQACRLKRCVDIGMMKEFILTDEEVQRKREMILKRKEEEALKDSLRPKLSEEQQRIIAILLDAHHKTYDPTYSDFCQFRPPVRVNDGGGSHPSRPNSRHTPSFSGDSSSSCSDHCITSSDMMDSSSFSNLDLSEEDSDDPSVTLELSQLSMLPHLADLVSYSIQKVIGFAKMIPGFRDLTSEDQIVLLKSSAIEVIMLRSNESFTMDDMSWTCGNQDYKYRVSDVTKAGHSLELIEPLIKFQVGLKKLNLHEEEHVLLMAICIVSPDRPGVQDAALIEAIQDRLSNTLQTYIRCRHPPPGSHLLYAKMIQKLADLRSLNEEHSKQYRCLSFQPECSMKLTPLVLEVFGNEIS
# How it was run: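 Agonist-mode beta-lactamase reporter: HEK293T VDR-UAS-bla cells in charcoal-stripped 2% FBS, compound series 16 h 37 C, CCF4 2 h RT. EC50 from Hill fit, scaled against DMSO and 50 nM calcitriol control.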
# [6] = molecular target: Retinoic acid receptor RXR-alpha (Homo sapiens) (UniProt P19793); test: qHTS assay for small molecule agonists of retinoid X receptor alpha signaling (AID 588544)
# Sequence of Retinoic acid receptor RXR-alpha (Homo sapiens) (P19793 whole entry, looked up): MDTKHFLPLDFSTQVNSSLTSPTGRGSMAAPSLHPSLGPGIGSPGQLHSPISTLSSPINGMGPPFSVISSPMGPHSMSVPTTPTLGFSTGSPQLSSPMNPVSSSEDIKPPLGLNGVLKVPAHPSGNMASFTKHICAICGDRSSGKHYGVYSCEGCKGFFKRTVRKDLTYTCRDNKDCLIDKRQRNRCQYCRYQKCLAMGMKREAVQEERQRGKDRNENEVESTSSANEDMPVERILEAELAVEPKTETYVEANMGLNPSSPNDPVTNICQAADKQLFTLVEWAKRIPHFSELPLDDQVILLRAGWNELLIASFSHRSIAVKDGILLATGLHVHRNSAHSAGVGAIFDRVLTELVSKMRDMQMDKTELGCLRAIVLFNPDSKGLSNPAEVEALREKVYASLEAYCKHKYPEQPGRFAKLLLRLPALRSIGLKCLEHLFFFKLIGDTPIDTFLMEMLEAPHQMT
# [7] = molecular target: Thyroid hormone receptor beta (Homo sapiens) (UniProt P10828); test: qHTS assay for small molecule agonists of thyroid hormone receptor beta signaling (AID 588545)
# Sequence of Thyroid hormone receptor beta (Homo sapiens) (P10828 whole entry, looked up): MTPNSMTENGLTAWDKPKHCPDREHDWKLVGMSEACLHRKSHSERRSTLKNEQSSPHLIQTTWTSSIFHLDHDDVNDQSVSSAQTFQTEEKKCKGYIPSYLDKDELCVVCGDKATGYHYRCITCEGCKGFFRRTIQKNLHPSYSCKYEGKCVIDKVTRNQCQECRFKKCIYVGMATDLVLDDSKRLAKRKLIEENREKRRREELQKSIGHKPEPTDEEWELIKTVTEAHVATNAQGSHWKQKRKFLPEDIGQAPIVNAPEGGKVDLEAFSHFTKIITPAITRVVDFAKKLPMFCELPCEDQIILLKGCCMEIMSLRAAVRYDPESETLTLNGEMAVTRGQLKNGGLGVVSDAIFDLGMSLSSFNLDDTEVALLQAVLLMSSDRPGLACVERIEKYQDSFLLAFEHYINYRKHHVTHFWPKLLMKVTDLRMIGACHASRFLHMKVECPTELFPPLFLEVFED
# How it was run: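 In this cell-based screen, titrated compounds act on HEK 293 cells held in medium with 2% charcoal/dextran FBS, NEAA and pyruvate for 18 hrs at 37 C. Responses are expressed relative to T3 (10 nM) as 100% and basal DMSO as 0%.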
# [8] = molecular target: Thyroid hormone receptor beta (Homo sapiens) (UniProt P10828); test: qHTS assay for small molecule antagonists of thyroid hormone receptor beta signaling (AID 588547; active = well fitted inhibition curve with a large enough effect in the signal ratio, with a control signal flat, not every such curve was filed as active; the % refers to the signal ratio;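 also: cells stimulated with 0.4 nM T3 agonist during compound exposure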); conditions: TR-UAS-bla HEK293, beta-lactamase ratio, antagonist mode, 18 h
# How it was run: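 TR-UAS-bla GripTite HEK293 cells in 2% charcoal/dextran FBS medium were preincubated 4 h at 37 C, given compound (0.59 nM to 92 uM) plus 0.4 nM T3 (final) for 18 h, then CCF4 for 2 h at RT; Hill fit gave IC50.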
# [9] = qHTS assay for small molecule agonists of the antioxidant response element (ARE) signaling pathway (AID 651741; active = well fitted activation curve with a large enough effect in the signal ratio; the % refers to the signal ratio; also: potency is read from the fitted curve at half-maximal effect)
# How it was run: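 Beta-lactamase reporter expression driven by the antioxidant response element in HepG2 cells was detected by fluorescence with LiveBLAzer B/G FRET substrate (2 h, room temperature) following 16 h compound treatment at 37 C.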
# [10] = qHTS assay for small molecule disruptors of the mitochondrial membrane potential - 1 hr assay (AID 651754); also: nearly all actives have a fitted effect of over 35% in size; also: potency is read from the fitted curve at half-maximal effect
# How it was run: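 Read-out: dye fluorescence at 490 nm ex/535 nm em (monomers) and 540 nm ex/590 nm em (aggregates) in HepG2 cells. Compound exposure 1 hr at 37C, followed by 30 min dye loading.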
# [11] = qHTS assay for small molecule activators of the nuclear factor-kappa B (NF-kB) signaling pathway (AID 651749; active = well fitted activation curve with a large enough effect in the signal ratio; the % refers to the signal ratio); conditions: NF-kB-bla ME-180 cells, beta-lactamase FRET ratio, 16 h; activation: stronger effect = higher value
# How it was run: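 Beta-lactamase reporter expression, controlled by NF-kB response elements in ME-180 cells, was quantified fluorometrically via FRET disruption; cells at 2,000/well had been incubated with 23 nL test compound for 16 hr.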
# [12] = molecular target: Nuclear receptor subfamily 1 group I member 2 (Rattus norvegicus) (UniProt Q9R1A7); test: qHTS assay for small molecule activators of the rat pregnane X receptor (rPXR) signaling pathway (AID 651751; call rule not given here); conditions: rPXR reporter cells, luciferase (One-Glo), 24 h
# Sequence of Nuclear receptor subfamily 1 group I member 2 (Rattus norvegicus) (Q9R1A7 whole entry, looked up): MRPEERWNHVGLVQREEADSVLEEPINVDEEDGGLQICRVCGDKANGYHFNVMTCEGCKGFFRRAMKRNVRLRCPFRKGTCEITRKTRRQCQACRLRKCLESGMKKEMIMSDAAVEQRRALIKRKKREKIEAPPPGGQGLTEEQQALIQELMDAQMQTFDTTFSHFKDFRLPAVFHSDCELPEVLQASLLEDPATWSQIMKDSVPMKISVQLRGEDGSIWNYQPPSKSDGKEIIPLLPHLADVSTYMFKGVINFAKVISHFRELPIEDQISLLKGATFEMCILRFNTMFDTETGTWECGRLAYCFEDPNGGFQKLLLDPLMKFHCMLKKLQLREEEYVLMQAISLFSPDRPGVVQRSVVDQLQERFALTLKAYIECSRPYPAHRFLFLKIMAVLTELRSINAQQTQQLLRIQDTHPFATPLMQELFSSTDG
# [13] = molecular target: Glucocorticoid receptor (Homo sapiens) (UniProt P04150); test: qHTS assay for small molecule antagonists of glucocorticoid receptor signaling (AID 588533; active = well fitted inhibition curve with a large enough effect in the signal ratio, with a control signal flat, not every such curve was filed as active; the % refers to the signal ratio;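 also: cells stimulated with 2 nM dexamethasone as agonist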; also: potency is read from the fitted curve at half-maximal effect)
# How it was run: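 Antagonist-mode qHTS: compound titrations added to GRE-bla HeLa cells, then dexamethasone 2 nM final; 18 h, 37 C. CCF4 FRET fluorescence normalized to dexamethasone and DMSO; IC50 from Hill fit.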
# [14] = qHTS assay for small molecule antagonists of retinoid X receptor alpha signaling (AID 588546; active = well fitted inhibition curve with a large enough effect in the signal ratio, with a control signal flat, not every such curve was filed as active; the % refers to the signal ratio;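 also: cells stimulated with 9-cis-retinoic acid as agonist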); conditions: HEK293T RXRa-UAS-bla, beta-lactamase ratio, antagonist mode; measured here: W530 green channel, cytotoxicity proxy
# How it was run: (§1)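 Beta-lactamase reporter inhibition, read as CCF4 fluorescence ratio (ex 405, em 460/530 nm) after 2 h at RT. HEK293T UAS-bla cells, 2500/well, were stimulated with 9-cis-RA at 500 or 100 nM final alongside test compound for 18 h at 37 C.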
# [15] = molecular target: Retinoic acid receptor RXR-alpha (Homo sapiens) (UniProt P19793); test: as above; conditions: HEK293T RXRa-UAS-bla, beta-lactamase ratio, antagonist mode
# How it was run: as §1
# [16] = NFAT Signaling Pathway (AID 444; active = well fitted curve in either direction with a large enough effect, not every such curve was filed as active;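 also: carbachol stimulus at about its EC50 of 1 µM final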); conditions: Jurkat NFAT-bla M1, carbachol, beta-lactamase ratio, 5 h; at 17.2 µM (top of the series) unless noted
# How it was run: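 Jurkat cells carrying an NFAT-driven β-lactamase reporter and co-transfected muscarinic M1 receptor were treated with compound plus carbachol (1 uM final, an EC50 level) for 5 h at 37 °C. CCF4 loading followed for 1 h at RT; 460/530 nm ratio gave %activity.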
# [17] = Stat Signaling Pathway (AID 446; active = well fitted curve in either direction with a large enough effect, not every such curve was filed as active;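 also: ME-180 cervical cancer cells given 40 pM IL-6 alongside compound; SIE-controlled beta-lactamase reporter measured as 460/530 nm FRET emission ratio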)
# How it was run: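 Emission at 460 and 530 nm (excitation 405 nm) reports SIE-controlled beta-lactamase in ME-180 cells. Cells received compound with 40 pM IL-6 for 5 hrs at 37 C; data scaled between 300 pM IL-6 and 125 nM JAK-inhibitor controls.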
# [18] = molecular target: Vitamin D3 receptor (Homo sapiens) (UniProt P11473); test: qHTS assay for small molecule antagonists of vitamin D receptor signaling (AID 588541); also: potency is read from the fitted curve at half-maximal effect;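 as to activity change, negative = inhibition: receptor activated by calcitriol during compound treatment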
# How it was run: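 VDR-UAS-bla HEK293T cells (2000/well, 2% charcoal-stripped FBS) were treated with titrated compounds plus 1-alpha,25-dihydroxyvitamin D3 (50 nM or 3 nM final) for 16 h at 37 C. CCF4 beta-lactamase fluorescence was read; Hill fits gave IC50.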
# [19] = qHTS assay for small molecule activators of the human pregnane X receptor (PXR) signaling pathway (AID 720659; call rule not given here)
# [20] = molecular target: 3',5'-cyclic-AMP phosphodiesterase 4B (Homo sapiens) (UniProt Q07343); test: qHTS Assay for Inhibitors of PDE-IV (AID 607; active = well fitted activation curve with a large enough effect in the main read-out, with a control signal flat, not every such curve was filed as active)
# Sequence of 3',5'-cyclic-AMP phosphodiesterase 4B (Homo sapiens) (Q07343 whole entry, looked up): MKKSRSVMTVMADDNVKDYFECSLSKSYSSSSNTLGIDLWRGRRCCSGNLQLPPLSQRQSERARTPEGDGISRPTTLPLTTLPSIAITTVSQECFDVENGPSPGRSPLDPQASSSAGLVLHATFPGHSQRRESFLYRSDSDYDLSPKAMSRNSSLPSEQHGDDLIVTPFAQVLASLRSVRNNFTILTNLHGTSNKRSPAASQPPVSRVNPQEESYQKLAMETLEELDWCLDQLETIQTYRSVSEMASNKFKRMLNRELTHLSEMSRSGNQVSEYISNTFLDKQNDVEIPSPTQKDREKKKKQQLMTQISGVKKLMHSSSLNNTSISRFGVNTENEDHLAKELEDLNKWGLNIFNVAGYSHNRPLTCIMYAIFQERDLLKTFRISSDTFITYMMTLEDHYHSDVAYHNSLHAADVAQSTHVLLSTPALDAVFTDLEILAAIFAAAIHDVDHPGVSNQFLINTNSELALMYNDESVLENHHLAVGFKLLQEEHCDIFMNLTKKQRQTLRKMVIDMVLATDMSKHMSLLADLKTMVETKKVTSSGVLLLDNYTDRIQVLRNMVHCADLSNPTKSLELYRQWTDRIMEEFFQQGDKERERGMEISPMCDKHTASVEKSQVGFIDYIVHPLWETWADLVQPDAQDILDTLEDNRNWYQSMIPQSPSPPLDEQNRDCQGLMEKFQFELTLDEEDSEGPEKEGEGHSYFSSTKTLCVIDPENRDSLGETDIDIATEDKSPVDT
# How it was run: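 The readout is membrane depolarisation from a cAMP-sensing CNG channel, detected with a potential dye at ex 535/em 590. Cells were HEK293-derived (endogenous PDE-IV) at 1000 cells/well, titrated up to 22.9 uM final.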
smiles,measurement,setting,value
Clc1ccc(C(c2ccc(Cl)cc2)C(Cl)Cl)cc1,Potency,[1],inactive
same,activation,[2],3.84% (inactive)
same,activation,[3],-2.1% (inactive)
same,outcome,[4],inactive
same,outcome,[5],inactive
same,Potency,[6],inactive
same,Potency,[7],inactive
same,activity change % (negative = inhibition),[8],-7.83% (inactive) and -28.4% (inactive)
same,Potency,[9],66.8 µM (active) and 61.1 µM (active)
same,Potency,[10],59.6 µM (active)
COP(=O)(OC)O/C(=C\Cl)c1cc(Cl)c(Cl)cc1Cl,activation,[2],-2.88% (inactive)
same,outcome,[4],inactive
same,Potency,[7],inactive
same,activity change % (negative = inhibition),[8],2.4% (inactive)
same,Potency,[9],37.6 µM (active)
same,activation,[11],-1.17% (inactive)
same,max response,[12],1.57% (inactive)
O=C(O)C1C(C(=O)O)C2(Cl)C(Cl)=C(Cl)C1(Cl)C2(Cl)Cl (stereo not given),Potency,[1],inactive
same,activation,[2],0.987% (inactive)
same,activation,[3],-1.68% (inactive)
same,Potency,[13],inactive
same,outcome,[4],inactive
same,Potency,[6],inactive
same,Potency,[7],inactive
same,max response,[14],-3.5%
same,max response,[15],-12.3% (inactive)
same,activity change % (negative = inhibition),[8],-20.8% (inactive)
same,Potency,[9],inactive
same,activation,[11],0.511% (inactive)
same,Potency,[10],inactive
same,max response,[12],0.252% (inactive)
Cn1c(O)c(C(=O)c2ccccc2Cl)c(=O)n(C)c1=O,"activity change, negative = inhibition",[16],6.46% (inactive)
same,outcome,[17],inactive
CC(C)[C@@]1(NC(=O)[C@@H]2C=C3c4cccc5[nH]cc(c45)C[C@H]3N(C)C2)O[C@@]2(O)[C@@H]3CCCN3C(=O)[C@H](Cc3ccccc3)N2C1=O,"activity change, negative = inhibition",[16],-19% (inactive)
same,outcome,[17],inactive
O=C(CCl)c1ccccc1,Potency,[1],12.6 µM (active)
same,activation,[3],5.85% (inactive) and 11.4% (inactive)
same,Potency,[13],39.8 µM (active) and inactive
same,outcome,[4],inactive
same,Potency,[18],35.5 µM (active) and inactive
same,outcome,[5],inactive
same,Potency,[7],inactive
same,max response,[14],-13.4%
same,max response,[15],9.61% (inactive)
same,activity change % (negative = inhibition),[8],-10.9% (inactive)
same,Potency,[9],61.1 µM (active)
same,Potency,[10],inactive
same,max response,[12],-5.24% (inactive) and -3.68% (inactive)
same,outcome,[19],inactive
OC(Cc1ccccc1)(c1ccccc1)C1CN2CCC1CC2 (stereo not given),"activity change, negative = inhibition",[16],-83.4% (active)
same,outcome,[17],inactive
ClC1=C(Cl)C2(Cl)C3C(Cl)C(Cl)CC3C1(Cl)C2(Cl)Cl (stereo not given),activation,[3],17.3% (inactive)
same,outcome,[4],inactive
same,Potency,[18],inactive
same,outcome,[5],inactive
same,Potency,[9],66.8 µM (active)
C[C@@H]1CC[C@@]2(OC1)O[C@H]1[C@@H](O)[C@H]3[C@@H]4CC[C@H]5C[C@@H](O[C@@H]6O[C@H](CO)[C@H](O[C@@H]7O[C@H](CO)[C@@H](O)[C@H](O[C@@H]8OC[C@@H](O)[C@H](O)[C@H]8O)[C@H]7O[C@@H]7O[C@H](CO)[C@@H](O)[C@H](O[C@@H]8O[C@H](CO)[C@@H](O)[C@H](O)[C@H]8O)[C@H]7O)[C@H](O)[C@H]6O)[C@H](O)C[C@]5(C)[C@H]4CC[C@]3(C)[C@H]1[C@@H]2C,Potency,[1],15.8 µM (active)
same,Potency,[10],26.6 µM (active)
same,outcome,[19],inactive
COC[C@H]1OC(=O)c2coc3c2[C@@]1(C)C1=C(C3=O)[C@H]2CCC(=O)[C@@]2(C)C[C@H]1OC(C)=O,outcome,[20],inactive
CC(C)CC(C)Nc1ccc(Nc2ccccc2)cc1 (stereo not given),activation,[3],4.35% (inactive)
same,outcome,[4],inactive
same,outcome,[5],inactive
same,max response,[14],-4.53%
same,max response,[15],-33.2% (inactive)
same,Potency,[9],59.6 µM (active)
Cc1c(N=Cc2c(O)n(CCc3ccc(F)cc3)c(=O)[nH]c2=O)c(=O)n(-c2ccccc2)n1C,outcome,[17],inactive
CC(=O)[O-].CC(=O)[O-].O.O.[Cd+2],Potency,[7],inactive
same,Potency,[10],inactive
OC(c1ccc(Cl)cc1)(c1ccc(Cl)cc1)C(Cl)(Cl)Cl,Potency,[1],inactive
same,activation,[2],3.21% (inactive) and 2.17% (inactive)
same,activation,[3],4.22% (inactive)
same,Potency,[13],inactive
same,outcome,[4],inactive
same,Potency,[18],inactive
same,Potency,[6],inactive
same,Potency,[7],inactive
same,max response,[14],-2.98%
same,activity change % (negative = inhibition),[8],-3.99% (inactive)
same,activation,[11],-0.969% (inactive)
same,Potency,[10],inactive
same,max response,[12],-0.762% (inactive) and 6.21% (inactive)
same,outcome,[19],inactive
CN1CCC(OC(=O)C2c3ccccc3Oc3ccccc32)CC1,outcome,[17],inactive
C[C@@H]1O[C@@H](O[C@H]2C[C@@H](O)[C@]3(CO)[C@@H]4[C@@H](O)C[C@]5(C)[C@H](C6=CC(=O)OC6)CC[C@@]5(O)[C@H]4CC[C@@]3(O)C2)[C@H](O)[C@H](O)[C@@H]1O,"activity change, negative = inhibition",[16],-76.4% [at 38 µM] (active)
same,outcome,[20],inactive
COCC(C)OC(=O)c1c(N)n(Cc2ccco2)c2nc3ccccc3nc12 (stereo not given),"activity change, negative = inhibition",[16],10.7% (inactive)
same,outcome,[17],inactive
N#CC(Cl)Cl,outcome,[4],inactive
same,Potency,[18],inactive
same,outcome,[5],inactive
same,Potency,[6],inactive
same,max response,[14],6.6%
same,max response,[15],0.201% (inactive)
same,Potency,[9],26.6 µM (active)
same,activation,[11],-2.38% (inactive)
same,Potency,[10],inactive
same,max response,[12],0.641% (inactive)
same,outcome,[19],inactive
Nc1ccccc1C(=O)OCCc1ccccc1,Potency,[1],inactive
same,activation,[3],-0.582% (inactive)
same,Potency,[13],inactive
same,Potency,[18],inactive
same,outcome,[5],inactive
same,Potency,[7],inactive
same,max response,[14],-8.78%
same,max response,[15],-9.65% (inactive)
same,activity change % (negative = inhibition),[8],-14.2% (inactive)
same,activation,[11],0.217% (inactive)
same,outcome,[19],inactive
